Source: PubChem BioAssay (several laboratories)
Anthrax LF prot: inhibitors of Bacillus anthracis lethal factor protease; P15917; multiplex microsphere protease cleavage assay, LF; inhibition, % at 10 µM; hit rate 0.12% among 360,000; also: plate controls were buffer without enzyme for full effect and enzyme alone for no effect
Target sequence (P15917 whole entry, looked up): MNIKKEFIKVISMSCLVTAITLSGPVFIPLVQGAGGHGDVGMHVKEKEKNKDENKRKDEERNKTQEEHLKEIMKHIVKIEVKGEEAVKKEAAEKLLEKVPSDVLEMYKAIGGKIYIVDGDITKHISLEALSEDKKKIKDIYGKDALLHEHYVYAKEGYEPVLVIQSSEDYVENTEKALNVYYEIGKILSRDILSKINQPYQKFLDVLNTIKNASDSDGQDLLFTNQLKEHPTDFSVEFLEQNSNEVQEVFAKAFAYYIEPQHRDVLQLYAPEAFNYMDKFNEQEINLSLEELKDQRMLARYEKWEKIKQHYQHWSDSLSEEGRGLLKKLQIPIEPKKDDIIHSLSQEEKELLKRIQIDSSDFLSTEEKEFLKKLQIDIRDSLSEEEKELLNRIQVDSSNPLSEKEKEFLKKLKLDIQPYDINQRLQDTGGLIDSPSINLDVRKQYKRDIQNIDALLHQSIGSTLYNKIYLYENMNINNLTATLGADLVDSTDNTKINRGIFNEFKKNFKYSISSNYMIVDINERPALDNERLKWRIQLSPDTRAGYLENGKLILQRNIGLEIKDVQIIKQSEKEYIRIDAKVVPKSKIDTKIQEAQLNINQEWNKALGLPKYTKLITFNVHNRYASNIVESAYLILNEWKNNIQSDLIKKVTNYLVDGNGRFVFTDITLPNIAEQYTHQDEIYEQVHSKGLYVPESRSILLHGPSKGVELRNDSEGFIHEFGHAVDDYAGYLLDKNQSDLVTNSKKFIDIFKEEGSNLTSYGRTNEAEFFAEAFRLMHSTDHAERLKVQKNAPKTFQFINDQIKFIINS
Bead autofluor: compound fluorescence in toxin protease inhibitor counterscreen. compound autofluorescence counterscreen, microsphere flow cytometry; hits give high values. fluorescence intensity (concentration not given with the values). hit rate 3.1% among 360,000. AID 624483; in the data active = fluorescence intensity above about 16000; inconclusive = no clear call, values can overlap the other calls
BoNT-F LC inh: inhibitors of Botulinum neurotoxin F light chain protease; Multiplex microsphere protease cleavage assay, flow cytometry; hit rate 0.22% among 360,000; inhibition, % at 10 µM; in the data active = inhibition above about 35%, passing the limit was not always enough; inconclusive = no clear call, values can overlap the other calls; also: plate controls were buffer without enzyme for full effect and enzyme alone for no effect
PfHsp40 rescue: restores yeast growth despite PfHsp40 toxicity; S. cerevisiae expressing PfHsp40, growth rescue, ATP luminescence; growth rescue, % at 12.5 µM; hit rate 0.68% among 340,000; AID 504582; in the data active = growth rescue above about 28%, passing the limit was not always enough; inconclusive = no clear call, values can overlap the other calls;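 also: yeast W303a lacking pdr1 and pdr3 grown in galactose medium; growth measured after three days at 30 °C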
BoNT-A LC inh2: blocks Botulinum neurotoxin A light chain protease. multiplex microsphere protease substrate cleavage, flow cytometry. AID 588499. inhibition, % at 10 µM. hit rate 0.17% among 360,000; also: plate controls were buffer without enzyme for full effect and enzyme alone for no effect
MazEF act: MazEF (E. coli) toxin RNase activation | P0AE70 | hit rate 0.32% among 350,000 | activation, % at 20 µM | FAM/BHQ RNA-DNA oligo cleavage fluorescence, 5 h; in the data active = activation above about 50%
Active calls of the source: *; ? = inconclusive; / = no result given; + = active, no number; ! = not confirmed by another sample. This is a sample that favours compounds with a hit; in the whole collection about 4.3% have one here. Rule as the data show it, unless noted: active = inhibition above about 30%; inconclusive = no clear call, values can overlap the other calls; inactive = below that.

SMILES	Anthrax LF prot	Bead autofluor	BoNT-F LC inh	PfHsp40 rescue	BoNT-A LC inh2	MazEF act
O=c1cc(-c2ccccc2)ss1	-6.3	2986	-0.5	-1.3	-0.4	6.8
CCS(=O)(=O)N1CCCC(c2nc(-c3cccc(OC)c3)no2)C1 (stereo unspecified)	-1.6	23563*	0.3	3.7	-0.8	-1.8
N=c1c(C(=O)NCc2ccc3c(c2)OCO3)cc2c(=O)n3ccccc3nc2n1Cc1cccnc1	3.0	24844*	-3.1	-0.4	-0.8	13.7
O=C1Nc2ccc(Br)cc2C1(O)c1ccccc1 (stereo unspecified)	6.9	4209	-6.3	-1.1	-5.3	0.4
CC(=O)c1ccc(OC(=O)c2cccs2)cc1	-1.4	24802*	-6.6	0.0	-3.0	-3.3
CC(C)CN1C(=O)c2ccc(NC(=O)c3cccs3)cc2C1=O	-0.3	24092*	-1.1	1.5	?	7.2
O=[N+]([O-])c1ccc(-c2cn3nc(-c4ccccc4)c(-c4ccccc4)nc3n2)cc1	/	/	/	/	/	163.6*
COC(=O)c1cc(C(=O)OC)cc(N2C(=O)CC(NNC(=O)c3ccccc3Br)C2=O)c1 (stereo unspecified)	-7.5	17445*	-7.9	-0.9	-5.9	1.5
CC(C)C1/C(=N/O)CC(c2ccccc2)NC1c1ccccc1 (stereo unspecified)	7.7	2964	30.2	49.3*	-0.8	13.1
O=C(CCCC(=O)OCC(=O)c1ccc(Cl)cc1Cl)Nc1cc(C(F)(F)F)ccc1Cl	-1.0	2656	4.1	-0.1	0.8	-2.3
NC1=NC2(CCCCC2)N=C(Nc2ccc(F)cc2F)N1	-0.3	24883*	-1.2	-0.2	-3.7	3.5
CCOc1c(Cl)cc(/C=C/C(=O)N(CC)CC(=O)Nc2ccc(NC(C)=O)cc2)cc1OC	-2.7	7131	-9.4	-0.7	-5.0	1.7
CCC(NC(=O)CNC(=O)c1ccc2c(c1)OCO2)c1ccc(Br)cc1 (stereo unspecified)	-2.9	6216	-11.9	0.3	-2.6	5.3
Cc1cc(=O)[nH]c(SCCCOc2ccc(F)cc2)n1	1.1	23808*	-0.9	-2.7	-0.1	-6.0
COC(=O)c1c(NC(=O)c2ccc(Br)s2)sc2c1CCC2	-3.5	21623*	1.7	-0.7	2.7	10.6
Cc1ccc(NC(=O)CSc2nc(-c3ccco3)cc(C(F)(F)F)n2)cc1C	0.5	17763*	-9.7	0.8	-4.1	4.4
Cc1ccc(OCCC(=O)OCC(=O)NCCc2ccc(Cl)cc2)cc1	3.1	6169	9.4	-0.5	3.5	-0.2
O=C(Nc1ncccc1O)c1cccc(S(=O)(=O)NCc2ccccc2)c1	/	/	/	1.2	/	0.7
Cc1ccccc1CN(c1ccc(C(N)=O)cc1)S(C)(=O)=O	2.6	16249*	-1.7	-0.2	-0.1	1.4
COc1ccc(CNC(C)(C)C)cc1Cl	-1.2	16540*	0.9	-0.5	-0.4	4.5
COc1cc(C=O)ccc1OC(=O)N1CCOCC1	-4.3	3798	3.2	-0.1	-1.6	1.7
CCNC(=O)C1CCCN(C(=O)c2ccc(N(C)C)cc2)CC1 (stereo unspecified)	1.9	3570	-3.8	/	0.5	/
N=C1SC(CC(=O)Nc2ccccc2[N+](=O)[O-])C(=O)N1c1ccccc1 (stereo unspecified)	1.2	3926	2.9	0.1	-2.9	0.1
CCCCNC(=S)NNC(=O)CCn1cc(C)cn1	0.9	2574	-7.7	-1.1	-0.6	3.3
CC(NS(=O)(=O)c1ccc(OCC(=O)NCc2ccncc2)cc1)c1ccccc1 (stereo unspecified)	0.5	3763	6.0	-0.1	-1.0	-3.4
SMILES	Anthrax LF prot	Bead autofluor	BoNT-F LC inh	PfHsp40 rescue	BoNT-A LC inh2	MazEF act
CC(=O)c1c(C(C)=O)c(C)n(-c2ccc(C)c(NC(=O)c3ccccc3Cl)c2)c1C	-4.1	16183*	-0.3	-1.8	0.2	0.5
CCc1[nH]c(=O)c(C#N)c2c1CSC(C)(C)C2	0.4	23170*	1.9	13.0	?	10.7
Cc1ccnc(NC(=O)CCCOc2cc(=O)n(C)c3ccccc23)c1	-10.1	21080*!	-3.9	-0.3	?	-12.8
Cc1ccc(C(=O)COC(=O)c2ccc(O)cc2)cc1	-6.8	3505	1.0	-0.9	-0.8	1.5
Cc1ccc(NC(=O)c2ccc3c(c2)C(=O)N(c2cc(C)ccc2C)C3=O)nc1	-0.3	5826	7.7	-0.6	0.8	-3.4
CCOC(=O)CSc1nnc(CNC(=O)c2ccc(S(=O)(=O)N3CCCCC3)cc2)n1C	-5.2	20926*	6.7	-0.6	4.8	-0.5
CC(=O)OCc1c(C(F)(F)F)nn(C)c1Oc1ccccc1	1.1	17428*	-5.2	-0.5	-3.3	0.6
CC(=O)c1cccc(N(CC(=O)N2CCCCC2)S(C)(=O)=O)c1	-2.4	24555*	0.3	-0.1	?	6.6
CCOc1cc(NC(=S)NCC2CCCO2)c(OCC)cc1NC(=O)c1ccccc1 (stereo unspecified)	-3.4	24364*	-2.7	-0.4	-1.2	5.9
Cc1ccc(C(=O)Nc2c3c(nn2C(C)(C)C)CS(=O)(=O)C3)cc1[N+](=O)[O-]	1.5	4141	4.3	-0.5	1.4	7.3
COc1ccc(C(=O)N2CCOCC2)cc1Br	-0.9	4254	13.2	0.0	-0.5	1.7
COc1ccc(N/N=C(\C#N)C(N)=O)cc1	-1.9	2202	-17.7	47.4*	-0.2	0.2
CNS(=O)(=O)c1ccc(C(C)(C)C)cc1	-6.9	3760	-4.1	-1.0	0.3	1.8
CN(CC(=O)O)S(=O)(=O)c1cc(Cl)ccc1Cl	0.8	7073	-11.8	-1.3	-1.3	-5.3
Cc1ccc(CNCc2cccnc2)cc1	-1.4	2763	-14.1	-1.2	-0.7	3.8
CCOC(=O)c1[nH]c2ccc(Cl)cc2c1NC(=O)c1nonc1C	-1.2	23712*	-2.4	0.0	-1.6	-6.6
OCCNc1nc(C2CC2)nc2c1nnn2Cc1ccccc1Cl	0.0	23293*	-1.5	0.3	?	1.8
CC1(c2ccccc2)NC(=O)N(CC(=O)N2CCOCC2)C1=O (stereo unspecified)	-1.3	11302	2.5	-0.1	-0.4	-5.5
COc1ccc(CC(=O)N2CCN(S(=O)(=O)c3cc(Cl)ccc3Cl)CC2)cc1	-9.3	3946	-7.1	-1.2	-0.1	-0.2
CC(/C=N/NC(=O)Cc1cccn1C)=C\c1ccco1	-7.2	22954*	-6.3	-0.5	?	1.8
O=C(CCN1C(=O)c2ccccc2C1=O)C1=NN[C@@H]2C(=O)N(c3ccc4c(c3)OCCO4)C(=O)[C@H]12	-5.4	4459	-3.8	/	-0.8	3.1
CC1(C)CC(=O)C=C(Nc2cccc(F)c2)C1	1.4	3926	15.2	0.3	3.7	7.4
O=C(Nc1ccc(S(=O)(=O)NCc2ccco2)cc1)c1cccc(F)c1	0.7	3210	-17.3	-0.5	-4.6	3.8
Cc1[nH]c(=O)n(C(C)C)c(=O)c1Br	-5.7	2805	-4.1	-1.4	-0.7	2.4
CCOc1cccc(-c2nn3c(-c4ccco4)nnc3s2)c1	-0.2	23209*	2.4	1.0	0.1	10.2
